In publication PMC4552634, “A New Set of Chemical Starting Points with Plasmodium falciparum Transmission-Blocking Potential for Antimalarial Drug Discovery” (PLoS ONE, 2015):
About 3,200 (25%) of roughly 13,000 compounds showed an effect of 50% or more. This is one part of the list.

What follows are molecules tested on P. falciparum stage V gametocytes. Settings: 48 h, 5 µM; inhibitor.
Parameters: BacTiter-Glo ATP luminescence viability of purified stage V gametocytes in 384-well plates, per cent inhibition versus DMSO
For `N#CC(c1ccc(F)cc1)c1ccc2c(C(F)(F)F)cc(C(F)(F)F)nc2n1` (stereo not shown) [TCMDC-123761], the “% Inhibition” value was -46.13%. `CC(C)(C)c1ccc(CNC(=O)c2cc(CNC3CCNC3)ccc2O)cc1` (stereo not shown) [TCMDC-140761] was tested, and the “% Inhibition” value was 47.42%. `CC1(CCN2CCC(c3c[nH]c4cnccc34)CC2)CCCc2c(Br)cccc2C1=O` (stereo not drawn) [TCMDC-141171] was tested, and the “% Inhibition” value was 95.16%. With `Cc1cccc(CNc2ncc(C)c(NCCC(=O)Nc3ccccc3)n2)c1` [TCMDC-134848] the “% Inhibition” value was 47.31%. In the case of `CC(C)CC(NC(=O)c1cc2ccccc2s1)C(=O)N1CCCCCC1c1ccc(C(C)(C)C)cc1` (stereo not drawn) [TCMDC-136337], the “% Inhibition” value is reported as 63.43%. With `O=C(Cn1c(SCc2cccc(F)c2F)cc(=O)c2ccccc21)N(Cc1ccc(-c2ccc(C(F)(F)F)cc2)cc1)C1CCN(CCO)CC1` [TCMDC-141705] the “% Inhibition” value was 107.3%. With `CCN1CCC(N(Cc2ccc(-c3ccc(C(F)(F)F)s3)cc2)C(=O)Cn2c(CCc3cccc(F)c3F)nc(=O)c3ccccc32)CC1` [TCMDC-141282] the “% Inhibition” value was 107.7%. In the case of `CN1CCCN(Cc2cccc(-c3cccc(NC(=O)c4ccc(C#N)cc4)c3)c2)CC1` [TCMDC-132655], the “% Inhibition” value is reported as 11.69%. In the case of `O=C(Nc1cccc(CN2CCCN(Cc3ccsc3)CC2)c1)c1cc2ccccc2s1` [TCMDC-134612], the “% Inhibition” value is reported as -54.77%. For `CCCC(C)Nc1nc(C)cc(N[C@@H](CC(C)C)C(=O)NCCc2ccccc2)n1` (stereo partly shown) [TCMDC-134769], the “% Inhibition” value was -46.8%. In the case of `c1ccc2c(CNCCCCCCNCc3c(OCC4CC4)ccc4ccccc34)c(OCC3CC3)ccc2c1` [TCMDC-137839], the “% Inhibition” value is reported as 118.2%. In the case of `CCN1CCN(Cc2ccc3nc(-c4cc(C)n(Cc5cc(Cl)ccc5OCc5ccccc5)n4)[nH]c3c2)CC1` [TCMDC-136884], the “% Inhibition” value is reported as 23.91%. In the case of `COc1cc2nc(N3CCN(C(=O)c4c(Cl)nsc4-c4ccccc4Cl)CC3)nc(N)c2cc1OC.O=C(O)C(F)(F)F` [TCMDC-138186], the “% Inhibition” value is reported as 103.1%. `CCc1cn2c3c(cc(C(=O)N[C@@H](Cc4ccccc4)[C@H](O)CNC4CCOCC4)cc13)N(C(C)C)S(=O)(=O)CC2` [TCMDC-135506] was tested, and the “% Inhibition” value was 37.66%. `CCCCCCCN1CCC(CC(=O)Nc2ccnc3ccc(OC)cc23)CC1` [TCMDC-139181] was tested, and the “% Inhibition” value was 71.31%. In the case of `Cc1ccc(NC(=O)c2cccc(CN3CCCN(Cc4cccc(O)c4)CC3)c2)cc1C` [TCMDC-135979], the “% Inhibition” value is reported as 91.29%. In the case of `Cc1cccc(CNc2nc(C)cc(N[C@@H](CC(C)C)C(=O)NCCOc3ccccc3)n2)c1` [TCMDC-134892], the “% Inhibition” value is reported as -42.27%. For `c1cncc(-c2cc(N3CCCCC3)nc(-c3ccncc3)n2)c1` [TCMDC-125594], the “% Inhibition” value was 3.34%. With `O=C(/C=C/c1ccc(Cl)c(Cl)c1)NCCCCCN1CCC(NC(=O)Nc2cc(Cl)cc(Cl)c2)CC1` [TCMDC-135727] the “% Inhibition” value was -63.17%. In the case of `CN1CCN(c2cc(NC(=O)c3ccc(-c4ccc(C#N)cc4)cc3)ccc2Cl)CC1` [TCMDC-138670], the “% Inhibition” value is reported as -41.42%. In the case of `CC(C)(C)Oc1ccc(CC2NC3(C(=O)N(Cc4ccc(C(C)(C)C)cc4)c4ccccc43)C3C(=O)N(c4ccc(Br)cc4)C(=O)C23)cc1` (stereo not shown) [TCMDC-139774], the “% Inhibition” value is reported as 1.203%. `COC(=O)Cn1c(C2CCN(CC3CCC(NC(=O)/C=C/c4ccc(Cl)c(Cl)c4)CC3)CC2)nc2ccccc21` (stereo not shown) [TCMDC-140297] was tested, and the “% Inhibition” value was -20.25%. `O=c1cc(NCCCNC2CCOc3c(Cl)cccc32)[nH]c2ccccc12` (stereo not shown) [TCMDC-139551] was tested, and the “% Inhibition” value was -16.88%. `O=C(O)C(F)(F)F.c1ccc2[nH]c(-c3ccc(-c4ccc(CNCC5CCCO5)cc4)s3)nc2c1` (stereo not shown) [TCMDC-133106] was tested, and the “% Inhibition” value was -3.113%. `CN(C)CCOc1cc(NC(=O)Nc2ccc(-c3ccccc3)cc2)ccc1I` [TCMDC-139150] was tested, and the “% Inhibition” value was -45.78%. `CC1(C)N=C(N)N=C(N)N1c1cccc(C(F)(F)F)c1` [TCMDC-124504] was tested, and the “% Inhibition” value was -28.24%. `COc1ccc(NC(=O)Nc2ccc(C)c(-c3ccc(C(=O)NCCN4CCCC4)cc3)c2)cc1` [TCMDC-134196] was tested, and the “% Inhibition” value was -27.29%. For `Clc1ccc(CNc2nc(NCCc3cnc[nH]3)nc(Nc3ccc4c(c3)OCO4)n2)cc1` [TCMDC-139740], the “% Inhibition” value was 19.01%. With `O=C(NC1CC1)c1ccc(Cn2c(SCc3cccc(Cl)c3)nc3ccccc3c2=O)cc1` [TCMDC-123576] the “% Inhibition” value was 23.52%. For `COc1ccccc1CNc1ncc(-c2ccsc2)c(-c2nccs2)n1` [TCMDC-125376], the “% Inhibition” value was 13.46%. With `COc1ccc(C(=O)Nc2ccc3oc(-c4ccc(C(F)(F)F)cc4)cc3c2)cc1CCCN(C)C` [TCMDC-138694] the “% Inhibition” value was 15.28%. With `CC1C(c2cccc(Cl)c2)OCC(C)(C)N1C(=O)CCN1CCCCC1` (stereo not shown) [TCMDC-137873] the “% Inhibition” value was -11.63%. With `O=C(NCc1ccc(F)cc1)Nc1cccc(-c2ccc(-c3nc4ccc(F)cc4[nH]3)cc2)c1` [TCMDC-133301] the “% Inhibition” value was -42.08%. `O=C(NCCc1ccccc1)c1cc(-c2cccnc2)cnc1NCC1CC1` [TCMDC-136700] was tested, and the “% Inhibition” value was 4.382%. For `Cc1cc(N(C)CCCN(C)C)nc(Nc2ccc(Cl)cc2)n1` [TCMDC-136887], the “% Inhibition” value was 28.42%. For `COc1cc(F)c2ncc(Cl)c(CCN3CCC(NCc4ccc5c(c4)NC(=O)CS5)CC3)c2c1` [TCMDC-135620], the “% Inhibition” value was 12.4%. In the case of `C=C(C)Cn1cc(C2CCN(CCN3CCC(CNC(=O)c4ccc(-c5ccc(C#N)cc5)cc4)CC3)CC2)c2ccccc21` [TCMDC-138854], the “% Inhibition” value is reported as 103.5%. With `CCOc1cc(Cc2cnc(N)nc2N)cc(OCC)c1O` [TCMDC-137181] the “% Inhibition” value was 40.77%. In the case of `O=C(NCCCCN1CCN(c2ccc3c(c2)CCC3)CC1)c1ccc(NC(=O)c2ccc(Cl)cc2)cc1` [TCMDC-138512], the “% Inhibition” value is reported as -2.19%. With `NC(N)=NC(=O)Nc1cc(Cl)c(Br)c(Cl)c1` [TCMDC-137507] the “% Inhibition” value was -11.69%. With `Cc1nc(C)c(CC(=O)Nc2ccc(-c3cccc(-c4nc5c(C)cccc5[nH]4)c3)cc2)s1` [TCMDC-136998] the “% Inhibition” value was 88.79%. With `Cc1cccc2nc(-c3ccc(-c4ccc(CN5CCCCC5)cc4)s3)[nH]c12.O=C(O)C(F)(F)F` [TCMDC-133902] the “% Inhibition” value was -19.5%. With `O=C(Nc1cccc(C(F)(F)F)c1)Nc1cc(F)c(F)cc1Cl` [TCMDC-123779] the “% Inhibition” value was 32.47%. For `Cc1cc(=O)[nH]c(NC#N)n1` [TCMDC-123468], the “% Inhibition” value was 11.83%. In the case of `CCCCCCN1CCCN(Cc2ccc(C(=O)Nc3ccc(C(C)(C)C)cc3)cc2)CC1` [TCMDC-136446], the “% Inhibition” value is reported as -5.342%. With `CN(C)c1ccc(-c2cscc2C(=O)NC2CCCN(Cc3cccnc3)C2)cc1` (stereo not drawn) [TCMDC-134489] the “% Inhibition” value was 34.49%. `CCOC(=O)c1ccc(NC(=O)N[C@@H](Cc2ccccc2)C(=O)NC2CCN(Cc3ccc(O)c(OC)c3)C2)cc1` (stereo partly drawn) [TCMDC-140503] was tested, and the “% Inhibition” value was -11.63%. `COc1cc(C(=O)NC2CC(C)(C)NC(C)(C)C2)ccc1-c1cc2cc(Cl)c(Cl)cc2[nH]1` [TCMDC-139693] was tested, and the “% Inhibition” value was -5.047%. With `O=c1cc(NCCCNCc2sc(Br)nc2Br)[nH]c2ccccc12` [TCMDC-140422] the “% Inhibition” value was -16.17%. `c1cc(CNC2Cc3ccccc3C2)cc(-c2cnc(N3CCNCC3)nc2)c1` [TCMDC-133140] was tested, and the “% Inhibition” value was 110.7%. `CC(C)c1ccc(-c2noc(SCC(=O)N(C)c3ccc(F)cc3)n2)cc1` [TCMDC-124744] was tested, and the “% Inhibition” value was -3.802%. In the case of `O=C1NC(c2ccccc2)C2(CCN(CC(O)COc3cccc4ncccc34)CC2)O1` (stereo not shown) [TCMDC-136710], the “% Inhibition” value is reported as -26.23%. For `CO/C(=C\C=C\c1cc2cc(Cl)c(Cl)cc2[nH]1)C(=O)NCCCN1CCN(c2cccc(OCC(=O)Nc3cccc(C(=O)c4ccccc4)c3)c2)CC1` [TCMDC-139411], the “% Inhibition” value was 32.5%. In the case of `CC(C)(C)NCCN(Cc1ccc(-c2ccc(C(F)(F)F)cc2)cc1)C(=O)Cn1c(CCc2cccc(F)c2F)nc(=O)c2c1CCC2` [TCMDC-140979], the “% Inhibition” value is reported as 113.3%. With `CN(C)CCc1c[nH]c2ccc(C(=O)Nc3ccc(-c4ccncc4)cc3)cc12` [TCMDC-132057] the “% Inhibition” value was 19.3%. For `Cc1ccc2ccccc2c1CCCON1C(N)=NC(N)=NC1(C)C` [TCMDC-131758], the “% Inhibition” value was 22.75%. For `COc1ccc(CNCc2ccccc2)cc1-c1ccc(S(=O)(=O)NCCN2CCCC2)c(C)c1` [TCMDC-132272], the “% Inhibition” value was 107.1%. `N#Cc1cccc(NC(=O)NC2CCN(CCCCCNC(=O)C3CC3c3ccc(Cl)c(Cl)c3)CC2)c1` (stereo not shown) [TCMDC-136250] was tested, and the “% Inhibition” value was 5.084%. For `CN(C)CCNC(=O)c1ccc(-c2cnc3ccc(NCc4ccc(Cl)c(Cl)c4)nn23)cc1` [TCMDC-136678], the “% Inhibition” value was 106.7%. For `O=C(Nc1ccccc1)N1CCOC(CCN2CCC(F)(F)CC2)(c2ccc(Cl)c(Cl)c2)C1` (stereo not shown) [TCMDC-135565], the “% Inhibition” value was -12.88%. For `COCCCn1c(=N)c(C(=O)NCCc2ccc(OC)cc2)cc2c(=O)n3cccc(C)c3nc21` [TCMDC-125085], the “% Inhibition” value was 9.799%.
